Data reported in ChEMBL document CHEMBL1201862, “PubChem BioAssay data set” (2004).
Values joined by “and” are separate entries in the source; they are usually repeats but may differ in a detail not shown here. Equal values may be shown once. Out of some 400,000 compounds screened, about 2,100 (0.53%) were called active. About 14% were inconclusive and are not listed. No rule for the calls is given here. Many of the other results were omitted from the sample, so actives are more common in it than they were.

Biological target: Ataxin-2 (Homo sapiens) (UniProt Q99700)
Sequence (Q99700 whole entry): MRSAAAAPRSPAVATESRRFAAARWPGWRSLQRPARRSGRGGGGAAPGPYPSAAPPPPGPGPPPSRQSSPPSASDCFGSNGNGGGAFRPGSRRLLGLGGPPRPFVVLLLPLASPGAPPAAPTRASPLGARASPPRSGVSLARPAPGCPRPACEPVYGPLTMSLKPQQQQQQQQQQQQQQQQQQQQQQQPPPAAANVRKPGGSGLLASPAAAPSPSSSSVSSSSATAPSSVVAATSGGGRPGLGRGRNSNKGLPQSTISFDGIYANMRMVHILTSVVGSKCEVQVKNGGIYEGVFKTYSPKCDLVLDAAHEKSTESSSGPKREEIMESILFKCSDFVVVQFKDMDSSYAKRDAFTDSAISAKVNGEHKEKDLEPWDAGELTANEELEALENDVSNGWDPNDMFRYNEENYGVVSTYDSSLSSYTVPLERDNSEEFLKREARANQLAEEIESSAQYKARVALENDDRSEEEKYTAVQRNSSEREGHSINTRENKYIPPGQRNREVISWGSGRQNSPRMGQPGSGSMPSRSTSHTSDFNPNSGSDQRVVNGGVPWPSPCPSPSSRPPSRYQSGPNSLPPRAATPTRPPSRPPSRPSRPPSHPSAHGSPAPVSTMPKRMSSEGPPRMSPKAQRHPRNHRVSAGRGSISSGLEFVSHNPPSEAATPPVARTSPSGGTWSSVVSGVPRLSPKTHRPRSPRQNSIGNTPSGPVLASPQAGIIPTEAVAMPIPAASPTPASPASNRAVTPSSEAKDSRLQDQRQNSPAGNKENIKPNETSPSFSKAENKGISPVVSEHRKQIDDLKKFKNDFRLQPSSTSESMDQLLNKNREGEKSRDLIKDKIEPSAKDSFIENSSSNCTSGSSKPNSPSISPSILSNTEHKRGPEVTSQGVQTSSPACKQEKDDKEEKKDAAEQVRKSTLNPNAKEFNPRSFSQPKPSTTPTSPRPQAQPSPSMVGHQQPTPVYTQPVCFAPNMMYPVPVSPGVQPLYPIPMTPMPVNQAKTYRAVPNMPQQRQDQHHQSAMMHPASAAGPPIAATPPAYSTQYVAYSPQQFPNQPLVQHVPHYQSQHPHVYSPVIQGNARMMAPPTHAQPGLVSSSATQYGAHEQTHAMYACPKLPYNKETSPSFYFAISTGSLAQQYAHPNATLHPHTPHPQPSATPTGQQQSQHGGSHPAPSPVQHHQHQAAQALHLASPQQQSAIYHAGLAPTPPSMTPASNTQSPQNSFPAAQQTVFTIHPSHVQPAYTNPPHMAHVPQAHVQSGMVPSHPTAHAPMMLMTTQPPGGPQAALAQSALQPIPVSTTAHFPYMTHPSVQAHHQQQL
Assay: qHTS for Inhibitors of ATXN expression.
Assay type: functional

Structure (SMILES) | Potency
O=C1OCCN=C1/C=C(\O)c1ccc(Cl)cc1 | inactive
COC(=O)/C=C\C(=O)Nc1cccc([N+](=O)[O-])c1 | 31.6 µM (active)
CCOc1cc(NC(=O)c2cccs2)c(OCC)cc1NC(=O)c1ccccn1 | inactive
CCN1C=C(C(=O)OC)C(c2cccc(C)c2)C(C(=O)OC)=C1 | inactive
O=C/C(=N\Nc1ccccc1)C(=O)c1ccc(Cl)cc1 | 9.47 µM (active)
CCOc1ccc(NC(=O)c2cc3ccccc3cc2O)cc1 | inactive
NC(Cc1ccc([N+](=O)[O-])cc1)=NOC(=O)C(c1ccccc1)c1ccccc1 | 25.1 µM (active)
Cc1cccc(N=C(S)N2CCC(C(N)=O)(N3CCCCC3)CC2)c1C | inactive
Nc1cccc2c1C(=O)N(C(=O)c1ccc(S(=O)(=O)N3CCCCCC3)cc1)C2=O | inactive
O=C(N/N=C/c1ccc2nccnc2c1)c1ccc(Br)cc1 | inactive
Cc1nc2ccccc2c2oc(C(=O)N3CCC(N4CCCCC4)CC3)cc12 | 5.62 µM (active)
CNC(=O)/C(C#N)=C/c1c(N2CCN(c3ccccc3)CC2)nc2c(C)cccn2c1=O | inactive
Cc1ccc(-n2nc3c(=O)n(CC(=O)NC4CCCCC4)nc(C)c3c2C)cc1 | inactive
CC(C)CC(NC(=O)OCc1ccccc1)C(=O)NC(Cc1ccccc1)C(=O)CCl (stereo not drawn) | 9.47 µM (active)
COc1ccc(N2CCN(c3cc(C)c4cccc(C)c4n3)CC2)cc1 | inactive
CS(=O)(=O)c1nc(-c2ccc(Br)cc2)cc(-c2ccccc2)c1C#N | 28.2 µM (active)
Cn1c(=O)c2nc(NCc3ccccc3)cnc2n(C)c1=O | inactive
Cn1c(N)nc2nc(CCc3ccccc3)c(O)nc2c1=O | inactive
CSCC(=O)Nc1cc(C)on1 | inactive
O=C(Nc1ccccc1F)C(=Cc1sc(N2CCOCC2)nc1-c1ccccc1)C(=O)Nc1ccccc1F | inactive
Cc1cc2nc3c(=O)n(Cc4ccccc4)c(=O)[nH]c3nc2cc1N | inactive
CCOC(=O)C1(Cc2cccc(Cl)c2)CCCN(C(=O)CCSC)C1 (stereo not drawn) | inactive

Structure (SMILES) | Potency
CC1CCN(Cc2c(O)ccc3c2O/C(=C\c2ccco2)C3=O)CC1 | inactive
Cc1cc(C)c(C)c(S(=O)(=O)NCc2ccc(C(=O)N3CCN(C)CC3)cc2)c1C | inactive
COc1ccc(C(=O)OCC(=O)N2CCOCC2)cc1S(=O)(=O)N1CCOCC1 | inactive
CC(=O)Nc1ccc(O)c(-c2nc3ccccc3s2)c1 | inactive
O=C(Cc1nc2ccccc2nc1O)c1ccccc1 | inactive
Cc1c2ccccc2nc2c(F)c(NC(C)C)c(F)c(F)c12 | inactive
Cn1cc(/C=N/NC(=O)c2cc3cc(Br)ccc3o2)c2ccccc21 | inactive
CN(C)S(=O)(=O)c1ccc2[nH]cc(/C=C/c3nc4ccccc4c(=O)n3-c3ccccc3)c2c1 | inactive
CSc1ccccc1NC(=O)CN(C)C(=O)CNc1ccc(C(F)(F)F)cc1[N+](=O)[O-] | inactive
CCOC(=O)C1C(C(=O)NN)C1C(=O)Nc1ccccc1 (stereo not drawn) | inactive
Cc1ccc(CNC(=O)c2ccc3c(O)c(O)c(-c4ccc(C)cc4)nc3c2)cc1 | inactive
O=C(O)c1ccc2c(c1)C(=O)N(c1ccc(/C=C/C(=O)c3ccccc3)cc1)C2=O | inactive
N#Cc1c(Cl)nc(-c2ccncc2)nc1-c1ccccc1 | inactive
C=CC[C@H](CC(=O)N(CCO)Cc1ccccc1)C(=O)N[C@H](COC(=O)[C@@H](CC=C)Cc1ccc(F)cc1)Cc1ccccc1 | 22.4 µM (active)
CCN(c1ccccc1)c1nc(=O)c2cccnc2s1 | inactive
Nc1cccc2c1C(=O)N(c1ccccc1)C2=O | inactive
O=C(Oc1ccc2ccc(=O)oc2c1)c1ccccc1 | inactive
Cc1ccccc1NCc1ccc([N+](=O)[O-])s1 | inactive
CCc1cc(CNC(=O)CC2C(=O)NCCN2Cc2ccc(-c3ccccc3)cc2)on1 (stereo not drawn) | 35.5 µM (active)
CSc1ccc2c(c1)C(N1CCN(C)CC1)Cc1ccccc1S2 (stereo not drawn) | 22.4 µM (active) and 31.6 µM (active)
CCCN(CCC)CC(O)Cn1cc(/C=C/C(=O)c2ccc(OCC)cc2)c2ccccc21 (stereo not drawn) | inactive
N=c1c(C(=O)NCC2CCCO2)cc2c(=O)n3ccccc3nc2n1Cc1ccccc1 (stereo not drawn) | inactive

Structure (SMILES) | Potency
O=C(COC(=O)/C=C/c1ccc(S(=O)(=O)N2CCc3ccccc32)cc1)NC1CCS(=O)(=O)C1 (stereo not drawn) | inactive
O=C(Nc1ccncc1)c1ccc2ccccc2c1 | inactive
CCN(C(=O)C(C)N1C(=O)/C(=C/c2ccco2)SC1=S)C1CCS(=O)(=O)C1 (stereo not drawn) | 28.2 µM (active)
Cc1ccc(C(=O)N/C(=C/c2ccc(-c3ccc([N+](=O)[O-])cc3)o2)C(=O)NCCCN(C)C)cc1 | inactive
CC1CCc2cc(F)ccc2N1C(=O)CSc1n[nH]c2c3cc(F)ccc3nc-2n1 (stereo not drawn) | 22.4 µM (active)
COc1c(OC)c2nc(O)cc3c4ccccc4n(c1=O)c23 | inactive
CCc1cc(=O)oc2c3c(c(Cl)cc12)OCN(Cc1cccc(OC)c1)C3 | inactive
CCC(C)(C)n1nnnc1C(c1ccc(F)cc1)N1CCC(C(N)=O)CC1 (stereo not drawn) | inactive
COCCNC(=O)c1c(N)n(CCC2=CCCCC2)c2nc3ccccc3nc12 | inactive
CCCCCn1c(CCNC(=O)c2cccc(C)c2)nc2ccccc21 | 31.6 µM (active)
S=C(NN=C(c1ccccc1)c1ccccn1)N(Cc1ccccn1)Cc1ccccn1 | 15.8 µM (active)
CCCSc1ccc(-c2nn(-c3ccccc3)cc2/C=C(/C#N)C(=O)NCCCOC)cc1 | inactive
Cc1cccc(N2CCN(S(=O)(=O)c3cccs3)CC2)c1C | inactive
COc1cc(/C=C/C(=O)OCC(=O)NC2CCS(=O)(=O)C2)ccc1OC(F)F (stereo not drawn) | inactive
CC(C)C(C)(C#N)NC(=O)CSc1nnc(C(F)(F)F)n1C (stereo not drawn) | inactive
O=C(Nc1nc2n(n1)C(c1ccccc1)C=C(c1ccc(Cl)cc1)N2)c1ccco1 (stereo not drawn) | inactive
C[C@@H]1CN([C@@H](C)CO)S(=O)(=O)c2ccc(Br)cc2O[C@H]1CN(C)C(=O)Nc1ccc(C(F)(F)F)cc1 | 35.5 µM (active)
CCOc1ccc2nc(NCCCNS(=O)(=O)c3ccc(F)cc3)c(C#N)cc2c1 | inactive
CCO[C@H]1OC(C(=O)N2CCN(Cc3ccc4c(c3)OCO4)CC2)=C[C@@H](c2ccc(C(F)(F)F)cc2)[C@@H]1CCCO | 35.5 µM (active)
Cc1cccc(C)c1Nc1c(-c2ccc(N3CCOCC3)cc2)nc2cnccn12 | inactive
CCc1cc2c(CN3CCN(Cc4ccccc4)CC3)cc(=O)oc2cc1O | inactive
COc1ccc(-c2nc(NC(=O)c3ccc(OCC(=O)Nc4ccc(F)cc4)c(OC)c3)sc2C)cc1 | 11.2 µM (active)

Structure (SMILES) | Potency
O=C1[C@@H](c2ccccc2)[C@@H](c2ccccc2)N1c1cccnc1 | 25.1 µM (active)
CCOc1ccc(C2C=C(c3ccc(C)cc3)Nc3nnnn32)cc1 (stereo not drawn) | inactive
Cc1ccc(-c2nc(NCc3ccco3)n(S(C)(=O)=O)n2)cc1 | inactive
Cc1ccc(SCc2nn(C)c(Cl)c2C=O)cc1 | inactive
Cc1cccc(N=Nc2c(O)[nH]c3ccc(F)cc23)c1 | inactive
COc1ccc(-n2sc3ccccc3c2=O)cc1 | 22.4 µM (active)
COc1ccc(-c2nc3ccc(NS(=O)(=O)c4ccc(C)cc4)cc3o2)cc1 | 39.8 µM (active)
O=C(N/N=C/c1cc([N+](=O)[O-])ccc1O)c1ccc2c(c1)OCCO2 | 50.1 µM (active)
C/C(=N\NC(=O)C1(C)CC1(Br)Br)c1cccc(NC(=O)c2ccc(C)o2)c1 (stereo not drawn) | 35.5 µM (active)
COc1ccc(OCc2nc3ccccc3n2C(C)C)cc1 | inactive
O=C(NNC(=O)c1cc(-c2cccnc2)nc2ccccc12)Nc1ccc(Cl)cc1 | inactive
CCOc1cc(/C=C2/C(=O)ON=C2C)cc(Br)c1O | inactive
Cc1ccc2nc(Cn3cc(C(F)(F)F)cc(Cl)c3=O)cc(=O)n2c1 | inactive
CN(CC(=O)Nc1cccc(Cl)c1)S(=O)(=O)c1ccc2[nH]c3c(c2c1)CCCC3 | 39.8 µM (active)
COc1cc(/C=C(\C#N)C(=O)Nc2cc(C(F)(F)F)ccc2Cl)ccc1OCC(=O)Nc1cccc(C(F)(F)F)c1 | inactive
CCCCCc1cc(=O)oc2c(C(CCN3CCCC3)c3cc(OC)c(OC)c(OC)c3)c(OC)cc(OC)c12 (stereo not drawn) | 35.5 µM (active)
O/N=C1\CCCc2ccc3ccccc3c21 | inactive
NC[C@H](Cc1ccccc1)NCCc1cc(C(F)(F)F)cc(C(F)(F)F)c1 | 39.8 µM (active)
Cc1cc2c(NC(=O)CC(C)(C)CC(=O)O)cccc2nn1 | inactive
CC(C)(C)C(=O)Cn1ncc(Br)c(Br)c1=O | 15.8 µM (active)
CN1CCN(c2ccc(-c3ccc4ccccc4n3)cc2)CC1 | inactive
c1ccc(N2CC3CCc4ccccc4C3=N2)cc1 (stereo not drawn) | inactive
